Composite z-score and z-score data for four molecules are collected here from PubChem BioAssay.

Activity calls are given as the source filed them. Unless noted, no rule for the calls is given here.

Test [1] in a line: compounds binding Alexa647 anti-His antibody – biochemical, small-molecule microarray, 635 nm fluorescence, artefact control for SMM control protein annotation, primary screen (AID 1128).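 Also: score merges feature fluorescence with signal-to-noise for each printed compound spot.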 Particulars: higher = more signal.
In test [2] the test system is Human papillomavirus type 1a E7 protein (residues 1-88). In words: HPV1a E7 small-molecule binders, primary screen, biochemical, small-molecule microarray, residues 1-88, 635 nm (AID 1129). Particulars: small-molecule microarray binding, fluorescence 635 nm; higher = more signal.
In test [3] the target is Focal adhesion kinase 1 (Homo sapiens) (UniProt Q05397). In words: PTK2 protein binding on printed compound slides – biochemical, small-molecule microarray, 635/667 nm fluorescence, BSA, DTT, primary screen (AID 1130).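 Also: composite of spot emission at 667 nm and signal to noise over triplicate slides.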 Particulars: 635 nm fluorescence, higher = more signal.
Sequence of Focal adhesion kinase 1 (Homo sapiens) (Q05397 whole entry, looked up): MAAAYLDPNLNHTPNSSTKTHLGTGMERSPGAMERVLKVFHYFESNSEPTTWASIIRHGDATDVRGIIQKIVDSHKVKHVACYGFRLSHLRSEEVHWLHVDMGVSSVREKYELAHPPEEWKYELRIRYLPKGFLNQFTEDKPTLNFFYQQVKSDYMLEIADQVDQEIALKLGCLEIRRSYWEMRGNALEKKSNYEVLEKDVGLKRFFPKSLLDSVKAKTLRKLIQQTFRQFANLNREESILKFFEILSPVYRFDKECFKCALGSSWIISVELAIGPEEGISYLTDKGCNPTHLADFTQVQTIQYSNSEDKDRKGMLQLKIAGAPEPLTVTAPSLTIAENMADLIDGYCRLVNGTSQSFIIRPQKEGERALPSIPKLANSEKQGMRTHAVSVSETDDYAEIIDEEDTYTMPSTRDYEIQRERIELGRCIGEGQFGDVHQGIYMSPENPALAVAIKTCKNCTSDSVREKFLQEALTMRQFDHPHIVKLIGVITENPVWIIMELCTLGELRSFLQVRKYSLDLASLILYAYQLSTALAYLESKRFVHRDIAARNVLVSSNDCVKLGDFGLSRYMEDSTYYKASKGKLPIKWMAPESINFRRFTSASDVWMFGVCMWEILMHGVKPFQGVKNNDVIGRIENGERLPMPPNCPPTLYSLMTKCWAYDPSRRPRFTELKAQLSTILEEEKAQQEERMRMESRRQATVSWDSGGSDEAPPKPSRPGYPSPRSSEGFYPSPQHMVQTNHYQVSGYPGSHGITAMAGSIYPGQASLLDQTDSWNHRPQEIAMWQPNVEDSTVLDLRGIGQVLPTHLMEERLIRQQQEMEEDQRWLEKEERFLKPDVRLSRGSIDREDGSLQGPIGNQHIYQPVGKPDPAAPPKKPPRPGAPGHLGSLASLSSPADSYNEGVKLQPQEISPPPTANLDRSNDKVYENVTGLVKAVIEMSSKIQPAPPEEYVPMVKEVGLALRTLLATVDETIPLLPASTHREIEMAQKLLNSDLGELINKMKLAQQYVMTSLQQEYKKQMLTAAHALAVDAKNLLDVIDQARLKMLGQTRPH
In test [4] the test system is Fibrinogen (Alexa647-labelled). In words: Alexa647-fibrinogen binding to printed small molecules – biochemical, small-molecule microarray, 635/667 nm fluorescence, artefact control for SMM control-protein annotation, profiling panel (AID 1131).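 Also: z-score merges 667 nm fluorescence with per-spot signal-to-noise over triplicate slides.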 The conditions noted are these: fibrinogen-A647 binding fluorescence, higher = more signal.
Test [5] concerns the target Follistatin (Homo sapiens) (UniProt P19883). In words: FST protein binding to printed compounds – biochemical, small-molecule microarray, 635/667 nm fluorescence, primary screen (AID 1132). The conditions noted are these: 635 nm fluorescence, higher = more signal.
Test [6] concerns the target Fibroblast growth factor 2 (Homo sapiens) (UniProt P09038). In words: basic fibroblast growth factor binding to printed compounds – biochemical, small-molecule microarray, 635/667 nm fluorescence, primary screen (AID 1133). Particulars: FGF2, fluorescence 635/667, higher = more signal.
The nature of test [7]: JC-1 mitochondrial potential readout, lung cancer cells – cell-based, A549, JC-1 fluorescence, basal, 24 h, 100 nL, profiling panel (AID 1138).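 Also: A549 lung adenocarcinoma cells under basal conditions with no added stimulus; test concentration not given here.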 Particulars: higher = more signal.
Another test concerns Lefty1. In words: Lefty1 protein binding to printed compounds – biochemical, small-molecule microarray, 635/667 nm fluorescence, primary screen (AID 1139). The conditions noted are these: fluorescence 635/667, higher = more signal.
Test [8] relates to wheat germ agglutinin (Triticum aestivum), Alexa647-labelled. In words: Alexa647-WGA lectin binding to printed small molecules – biochemical, small-molecule microarray, 635/667 nm fluorescence, artefact control for SMM control-protein annotation, profiling panel (AID 1140).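 Also: score merges 667 nm feature emission with signal to noise over triplicate slides.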 The conditions noted are these: WGA-A647 binding, 635 nm fluorescence, higher = more signal.
Test [9] deals with Luciferin 4-monooxygenase (Photinus pyralis) (UniProt P08659). In words: inhibition of purified Photinus pyralis luciferase – biochemical, luminescence, purified enzyme, 2006 set, primary screen (AID 1141).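 Also: cell-free assay with purified firefly luciferase at 100 ng per well in PBS; test concentration not given here.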 Particulars: purified firefly luciferase, SteadyGlo luminescence, 30 min; higher = more signal, called active from +8 up or from −8 down.
Sequence of Luciferin 4-monooxygenase (Photinus pyralis) (P08659 whole entry, looked up): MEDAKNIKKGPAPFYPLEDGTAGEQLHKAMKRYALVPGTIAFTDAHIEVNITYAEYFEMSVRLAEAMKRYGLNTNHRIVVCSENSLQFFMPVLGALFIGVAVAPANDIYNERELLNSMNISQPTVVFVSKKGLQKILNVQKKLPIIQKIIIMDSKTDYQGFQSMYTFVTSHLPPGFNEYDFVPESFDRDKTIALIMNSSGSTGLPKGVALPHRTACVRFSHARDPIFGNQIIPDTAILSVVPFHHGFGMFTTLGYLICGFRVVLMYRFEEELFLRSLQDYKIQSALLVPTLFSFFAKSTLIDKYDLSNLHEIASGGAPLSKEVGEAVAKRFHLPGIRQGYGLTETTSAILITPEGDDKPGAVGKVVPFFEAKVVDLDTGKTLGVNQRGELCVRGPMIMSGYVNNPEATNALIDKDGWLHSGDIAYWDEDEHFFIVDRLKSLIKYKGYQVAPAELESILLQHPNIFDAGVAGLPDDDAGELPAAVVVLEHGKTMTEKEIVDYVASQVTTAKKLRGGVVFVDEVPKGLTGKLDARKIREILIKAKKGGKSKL
The subject of test [10] is Wnt5a (protein binding on small-molecule microarray). In words: small molecules binding Wnt5a protein – biophysical, small-molecule microarray, 635/667 nm fluorescence, primary screen (AID 1142).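 Also: fluorescence read at 667 nm with signal to noise per printed feature.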 Particulars: 635 nm fluorescence, higher = more signal.
The nature of test [11]: ATP-based viability of Huh7 replicon cells – cell-based, CellTiter-Glo luminescence, basal, 48 h, cytotoxicity control for HCV replication inhibitor project, primary screen (AID 1143).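 Also: Huh7 hepatoma cells carrying a hepatitis C replication reporter with no stimulus; test concentration not given here.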 Particulars: higher = more signal, called active from +8 up or from −8 down.
The nature of test [12]: Pseudomonas biofilm growth suppression – PAO1 strain, BacTiter-Glo luminescence, LB-PBS, primary screen (AID 1144). Particulars: P. aeruginosa PAO1 biofilm, 12 h, higher = more signal.
Test [13] is described as follows: basal CRE-LacZ reporter activity in PC12 – cell-based, unstimulated, primary screen (AID 1145). The conditions noted are these: no forskolin, luminescence, 4.5 h, higher = more signal, called active from +8 up or from −8 down.
The nature of test [14]: forskolin-driven CRE-LacZ activity in PC12 – cell-based, CRE-LacZ reporter, forskolin-stimulated, primary screen (AID 1146).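 Also: PC12 cells with 6xCRE LacZ reporter stimulated by forskolin 10 µM; beta-galactosidase reporter signal reflecting CREB driven transcription.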 Particulars: luminescence, 4.5 h, higher = more signal, called active from +8 up or from −8 down.
For test [15], the target named is Streptavidin (Streptomyces avidinii) (UniProt P22629). In words: compounds binding control protein streptavidin – biophysical, small-molecule microarray, 635/667 nm fluorescence, artefact control for SMM compound annotation, primary screen (AID 1147).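 Also: signal reflects streptavidin binding to arrayed compounds as a control protein.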 Particulars: higher = more signal.
Sequence of Streptavidin (Streptomyces avidinii) (P22629 whole entry, looked up): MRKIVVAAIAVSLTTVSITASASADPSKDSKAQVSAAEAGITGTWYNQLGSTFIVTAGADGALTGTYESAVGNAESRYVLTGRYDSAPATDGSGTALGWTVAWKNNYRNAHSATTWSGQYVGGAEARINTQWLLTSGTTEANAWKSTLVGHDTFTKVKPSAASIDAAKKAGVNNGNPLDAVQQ
Test [16] is described as follows: probe aInhba binding on compound microarray – biochemical, small-molecule microarray, 635/667 nm fluorescence, primary screen (AID 1148).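 Also: score merges 667nm spot fluorescence with signal-to-noise for antibody binding to printed compounds.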 The conditions noted are these: higher = more signal.
Test [17] deals with Torsin-1A (Homo sapiens) (UniProt O14656). In words: TOR1A wild-type binding on microarray – cell lysate, small-molecule microarray, lysate, 635/667 nm, primary screen (AID 1149). Particulars: COS7 hTOR1A-WT lysate, 635 nm fluorescence, higher = more signal.
Sequence of Torsin-1A (Homo sapiens) (O14656 whole entry, looked up): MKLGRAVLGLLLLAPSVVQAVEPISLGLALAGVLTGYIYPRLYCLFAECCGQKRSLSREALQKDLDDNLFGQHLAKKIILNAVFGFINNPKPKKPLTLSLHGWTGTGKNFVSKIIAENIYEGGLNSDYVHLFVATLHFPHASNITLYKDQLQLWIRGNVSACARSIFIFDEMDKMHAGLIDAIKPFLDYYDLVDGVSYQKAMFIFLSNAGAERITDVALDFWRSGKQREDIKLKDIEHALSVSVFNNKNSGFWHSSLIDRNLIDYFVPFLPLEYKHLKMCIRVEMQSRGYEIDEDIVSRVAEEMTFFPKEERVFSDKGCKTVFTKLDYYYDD
Test [18] has the same target. In words: torsin A mutant lysate binding on microarrays – cell lysate, small-molecule microarray, COS7 lysate, 635/667 nm fluorescence, primary screen (AID 1150).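 Also: score pools 667 nm emission and signal to noise measuring lysate protein binding.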 Particulars: COS7 hTOR1A mutant lysate, 635 nm fluorescence, higher = more signal.
The test system of test [19] is Sonic hedgehog protein (Shh). In words: Sonic hedgehog microarray binding compounds – biochemical, small-molecule microarray, 635/667 nm fluorescence, primary screen (AID 1151).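 Also: Shh protein binding to compounds spotted on small-molecule microarray slides; score combines spot fluorescence intensity with signal-to-noise across triplicate slides.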 The conditions noted are these: 635 nm fluorescence, higher = more signal.

Sequence of Follistatin (Homo sapiens) (P19883 whole entry, looked up): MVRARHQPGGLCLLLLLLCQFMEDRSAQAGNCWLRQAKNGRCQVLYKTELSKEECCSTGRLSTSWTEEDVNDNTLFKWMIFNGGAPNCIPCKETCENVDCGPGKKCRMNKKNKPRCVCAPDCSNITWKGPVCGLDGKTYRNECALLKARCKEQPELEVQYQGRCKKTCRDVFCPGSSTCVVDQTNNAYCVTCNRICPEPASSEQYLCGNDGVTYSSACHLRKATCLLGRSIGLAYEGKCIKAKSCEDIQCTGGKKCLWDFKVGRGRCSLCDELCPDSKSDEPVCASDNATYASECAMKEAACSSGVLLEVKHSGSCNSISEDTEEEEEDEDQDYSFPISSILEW
Sequence of Fibroblast growth factor 2 (Homo sapiens) (P09038 whole entry, looked up): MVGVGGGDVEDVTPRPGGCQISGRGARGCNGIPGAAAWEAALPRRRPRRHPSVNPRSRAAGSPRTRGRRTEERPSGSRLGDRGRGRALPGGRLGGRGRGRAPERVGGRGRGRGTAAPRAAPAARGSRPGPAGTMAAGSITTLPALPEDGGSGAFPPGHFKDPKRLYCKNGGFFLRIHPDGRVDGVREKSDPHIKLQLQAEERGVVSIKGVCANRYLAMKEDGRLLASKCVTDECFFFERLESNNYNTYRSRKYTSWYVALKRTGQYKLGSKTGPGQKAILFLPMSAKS

For `CC(C)(C)OC(=O)CC[C@]1(C(=O)NCC(O)CO)N=C(c2ccc(OCCCO)cc2)O[C@H]1c1ccccc1` (stereo not given in full), the composite z-score was 0.872 in [1]; 0.937 in test [2]; -0.216 in test [3]; 0.118 in [4]; -0.786 in [5]; -0.494 in [6]. Also, the composite z-score in the test on Lefty1 is -1.71; in test [8] it was 0.94; in test [10], 0.167; in test [15], 0.291; in test [16] it was 0.0391; with Torsin-1A (Homo sapiens) [17] it was 0.709. Also, the composite z-score was 1.6 in the test with Torsin-1A (Homo sapiens) [18] and -1.56 in test [19]. Moreover, the z-score was 0.0908 in [7]; -1 (inactive) in test [9]; -4.48 (inactive) in test [11]; -1.56 (inactive) in test [12]; -0.356 (inactive) in [13]; -0.729 (inactive) in test [14].
For `CC(=O)NCCCC[C@@H]1NC(=O)[C@@H]2C[C@H](C(=O)NCCCC[N+](C)(C)C)[C@H](c3ccc(O)cc3)N2C1=O`, the composite z-score was 3.1 in test [1]; -0.882 in test [2]; -0.218 in [3]; 0.764 in test [4]; 1.48 in [5]; 1.73 in [6]. Moreover, the composite z-score was 1.49 in the test with Lefty1; -0.23 in test [8]; 0.522 in test [10]; -0.146 in test [15]; 0.242 in [16]; 0.804 with Torsin-1A (Homo sapiens) [17]. The composite z-score in the test with Torsin-1A (Homo sapiens) [18] was 0.547; in test [19], 2.24. Further, the z-score was -1.12 in test [7]; -0.174 (inactive) in [9]; -2.24 (inactive) in [11]; -0.279 (inactive) in test [12]; -0.122 (inactive) in test [13]; -0.528 (inactive) in test [14].
Turning to `NC(=O)NCC#Cc1ccc2c(c1)[C@]1(C(=O)N2)[C@H](C(=O)O)[C@H]2C(=O)O[C@H](c3ccccc3)[C@H](c3ccccc3)N2[C@@H]1c1ccc(OCCO)cc1`, the composite z-score came out at 0.894 in test [1]; 0.643 in [2]; 0.116 in [3]; 0.57 in test [4]; 1.18 in test [5]; 0.239 in test [6]. The composite z-score is 0.183 with Lefty1; 0.553 in test [8]; 0.0755 in test [10]; 1.15 in test [15]; -0.102 in test [16]; -0.0721 with Torsin-1A (Homo sapiens) [17]. Moreover, the values for the composite z-score (with Torsin-1A (Homo sapiens) [18]; in test [19]) were 0.588 and 0.135, respectively. Moreover, the z-score in [7] was -0.765; in [9], -2.23 (inactive); in [11] it was -0.175 (inactive); in test [12], -0.015 (inactive); in test [13] it was -0.195 (inactive); in [14], -0.746 (inactive).
Consider `O=C1NC(=O)C2C1C=CC(C(O)c1ccco1)N2Nc1ccccn1` (stereo not given), for which the composite z-score in test [1] was -0.324; in [2], -0.0286; in test [3], -0.429; in test [4] it was -0.17; in [5], 0.292; in [6] it was -0.127. Besides, the composite z-score was -0.042 in the test on Lefty1; 0.325 in test [8]; 0.0477 in test [10]; -0.124 in test [15]; -0.221 in [16]; 0.322 in the test with Torsin-1A (Homo sapiens) [17]. The composite z-score was determined as 0.316 in the test with Torsin-1A (Homo sapiens) [18] and 0.366 in test [19]. Also, the z-score is -0.109 in test [7]; -1.42 (inactive) in test [9]; 0.829 (inactive) in [11]; 0.0748 (inactive) in test [12]; -0.522 (inactive) in [13]; 0.413 (inactive) in test [14].
